Experimental data published in PubChem BioAssay (Tox21).
Records with an inconclusive call do not appear. A number with no mark means an inactive call. Calls follow the shape of the full dose curve.

Assay: p53 small molecule agonists, cell-based qHTS assay with rat liver microsomes (AID 1963578)
Settings: HCT-116 p53RE-bla, beta-lactamase ratio, 16 h; series mostly up to 66 µM; activation: at the top concentration
Text: U.S. Tox21 Program National Center for Advancing Translational Sciences [NCATS] Division of Preclinical Innovation [DPI] U.S. Environmental Protection Agency [EPA] National Institutes of Environmental Health Sciences [NIEHS] National Toxicology Program [NTP] U.S. Food and Drug Administration [FDA] Tox21 Assay Overview: p53, a tumor suppressor protein, is activated following cellular insult, including DNA damage and other cellular stresses. The activation of p53 regulates cell fate by inducing DNA repair, cell cycle arrest, apoptosis, or cellular senescence. The activation of p53, therefore, is a good indicator of DNA damage and other cellular stresses. […] The activation of the reporter gene under culture conditions can be detected by fluorescence intensity. This cell line was used to screen the Tox21 10K compound library in the condition of presence of rat liver microsomes and to identify agonists that activate the p53 signaling pathway after in vitro metabolic activation (Ooka et al., Archive of Toxicology 96:1975-1987, 2022).
Tox21 Assay Protocol Summary: The p53RE-bla cells were dispensed at 4,000cells/3ul/well in 1536-well black-clear bottom plates. After the assay plates were incubated at 37 C, 5% CO2 incubator for 5 hours, 23 nL of compounds dissolved in DMSO, positive controls or DMSO only was transferred to the assay plate. Following compound addition, 3 uL of rat liver microsomes (Molecular Toxicology, Boone, NC) at final concentration of 0.5 mg/mL and 1uL of Beta-Nicotinamide adenine dinucleotide 2-phosphate (NADPH) at final concentration of 0.5 mg/mL were transferred to the assay plate. The plates were incubated at 37 C for 16 hours. 1 uL of LiveBLAzer detection mixture was added to each well and the plates were incubated at room temperature in the dark for 2 h.
% is scaled to controls: 0 for no effect and ±100 for the full control effect.

| Structure (SMILES) | activation |
| --- | --- |
| CC(CN)CCCN (stereo not given) | 0.769% |
| CCCCCCCCCCCCSC#N | -7.77% |
| CC(=O)Oc1ccc(C2(c3ccc(OC(C)=O)cc3)Oc3ccccc3NC2=O)cc1 | 0.449% [at 30.3 µM] |
| CNCC[C@H](Oc1cccc2ccccc12)c1cccs1 | 0.0866% [at 30.3 µM] |
| CC(Cc1ccc(O)c(O)c1)C(C)Cc1ccc(O)c(O)c1 (stereo not given) | -4.6% |
| CC[C@H]1CC[C@H](NCc2cc3c(cc2OC)[C@H]2C[C@H]2C(=O)N3C)[C@H](c2ccccc2)N1 | -4.43% |
| c1ccc(-c2nc3ccccc3[nH]2)cc1 | -5.82% |
| CN(C)c1ccc(C2(c3ccc(N(C)C)cc3)OC(=O)c3cc(N(C)C)ccc32)cc1 | 2.76% |
| CC1C2CC(CC2C2CCCC(O)C2)C1(C)C (stereo not given) | -1.99% |
| COCCOc1cc2cc(C(=O)NC3CCN(C(C)C)CC3)n(CC(=O)Nc3ccc(Cl)cn3)c2cn1 | -0.578% |
| Cc1c[nH]c(=O)[nH]c1=O | -0.0434% |
| CC(C)NCC(O)COc1ccc(CCOCC2CC2)cc1 (stereo not given) | -2.21% [at 30.3 µM] |
| CCCC(=O)O[C@]1(C(=O)CCl)[C@@H](C)C[C@H]2[C@@H]3CCC4=CC(=O)C=C[C@]4(C)[C@@]3(F)C(=O)C[C@@]21C | 3.45% [at 30.3 µM] |
| CC(C)c1cccc(C(C)C)c1NC(=O)NS(=O)(=O)c1cc(C(C)(C)O)co1 | -0.186% |
| CC1(C)O[C@@H]2C[C@H]3[C@@H]4CCC5=CC(=O)CC[C@]5(C)[C@@]4(F)[C@@H](O)C[C@]3(C)[C@]2(C(=O)CCl)O1 | -0.0213% [at 30.3 µM] |
| CCCc1ncc(C[n+]2ccccc2C)c(N)n1 | 0.573% [at 30.3 µM] |
| CCOC(=O)c1ccc(C2CCC(NC[C@H](O)COc3ccc(O)c(NS(C)(=O)=O)c3)CC2)cc1 (stereo not given in full) | -0.149% |
| Cc1nc(N)nc(N)c1-c1ccc(Cl)c(Cl)c1 | 12% [at 30.3 µM] |
| COC(=O)CC(C)CCC=C(C)C (stereo not given) | 0.535% |
| CC1=CCC(C(C)C)C=C1 (stereo not given) | -3.55% |

| Structure (SMILES) | activation |
| --- | --- |
| Cc1[nH]cnc1C[C@H]1CCc2c(C)c3ccccc3n2C1=O | 1.02% |
| O=C(Nc1ccc2c(c1)Cc1ccccc1-2)C(F)(F)F | 5.93% |
| Nc1ccn([C@H]2CS[C@@H](CO)O2)c(=O)n1 | -1.26% |
| O=C(O)COC(=O)Cc1ccccc1Nc1c(Cl)cccc1Cl | -6.62% [at 30.3 µM] |
| CCCOC(=O)c1c(Cl)c(Cl)c(Cl)c(Cl)c1C(=O)OCCC | 0.787% |
| C[C@]12CCC(=O)C=C1[C@@H]1C[C@@H]1[C@H]1[C@@H]3[C@@H]4C[C@@H]4[C@@]4(CCC(=O)O4)[C@@]3(C)CC[C@@H]12 | -4.54% [at 30.3 µM] |
| Cc1ccc([N+](=O)[O-])cc1Cl | -0.164% |
| CC(C)c1ccc(O)c(C(C)C)c1 | -1.36% |
| O=C(O)c1ccc(-n2nc(-c3ccccc3O)nc2-c2ccccc2O)cc1 | -5.81% [at 30.3 µM] |
| CN1CCN(CCCN2c3ccccc3Sc3ccc(S(=O)(=O)N(C)C)cc32)CC1 | 0.414% [at 30.3 µM] |
| CCOC(=O)CC(O)(CC(=O)OCC)C(=O)OCC | -2.82% |
| CN(C)c1ccc(C=O)cc1 | -0.467% |
| Nc1nnc(-c2ccc([N+](=O)[O-])o2)o1 | -1.76% |
| CC1(CO)CN(c2ccccc2)NC1=O (stereo not given) | -1.74% |
| C=C(C)C(=O)OCCOC(=O)CC(C)=O | 6.33% |
| CC(O)C#CC(C)O (stereo not given) | 13.8% |
| CCCn1cc[n+](C)c1C | -1.56% |
| CC1=C(C/C=C(\C)CCC[C@H](C)CCC[C@H](C)CCCC(C)C)C(=O)c2ccccc2C1=O | 0.234% [at 30.3 µM] |
| Nc1ccc(N=Nc2ccc(N)cc2)cc1 | -4.18% [at 30.3 µM] |
| Cc1ccc(Cl)c(N)c1Cl | 0.721% |
